Most compounds without a hit are left out; they make up all but 3.9% or so of the library.
CCHF vOTU inh = CCHFV vOTU protease inhibitors, primary screen, biochemical, Pep-AMC substrate, fluorescence | Crimean-Congo hemorrhagic fever virus L polyprotein viral ovarian tumor (vOTU) protease … | inhibition, % at 11.5 µM | hit rate 0.55% among 370,000; in the data active means inhibition above about 30%
SARS 3CLpro inh = SARS-CoV 3CLpro protease inhibitors, primary screen, biochemical, quenched FRET | recombinant SARS-CoV 3CLpro, quenched FRET peptide cleavage | inhibition, % at 6 µM | hit rate 0.14% among 290,000; in the data active means inhibition above about 12%
Autofluor counter = counter-screen for toxin protease inhibitors: compound fluorescence. compound autofluorescence counterscreen, microsphere flow cytometry; active compounds read high. fluorescence intensity (no concentration beside the values). hit rate 3.1% among 360,000. AID 624483; in the data active means fluorescence intensity above about 16000; inconclusive means no clear call, values can overlap the other calls
BoNT F protease = BoNT/F light chain protease inhibitors, primary screen, biochemical, flow cytometry, MLPCN library | Botulinum neurotoxin type F light chain protease (Clostridium botulinum) | Multiplex microsphere protease cleavage assay | inhibition, % at 10 µM | hit rate 0.22% among 360,000; in the data active means inhibition above about 35%, passing the limit was not always enough; inconclusive means no clear call, values can overlap the other calls
BoNT-A LC inh2 = BoNT/A light chain protease inhibitors, primary screen, biochemical, flow cytometry, MLPCN library; multiplex microsphere protease substrate cleavage; inhibition, % at 10 µM; hit rate 0.17% among 360,000
Anthrax LF inh2 = Bacillus anthracis LF protease inhibitors, primary screen, biochemical, multiplex microsphere, MLPCN library | inhibition, % at 10 µM | hit rate 0.12% among 360,000 | AID 588501, 2011 | multiplex microsphere protease cleavage assay | Lethal factor (Bacillus anthracis), P15917
Target sequence (P15917 whole entry, looked up): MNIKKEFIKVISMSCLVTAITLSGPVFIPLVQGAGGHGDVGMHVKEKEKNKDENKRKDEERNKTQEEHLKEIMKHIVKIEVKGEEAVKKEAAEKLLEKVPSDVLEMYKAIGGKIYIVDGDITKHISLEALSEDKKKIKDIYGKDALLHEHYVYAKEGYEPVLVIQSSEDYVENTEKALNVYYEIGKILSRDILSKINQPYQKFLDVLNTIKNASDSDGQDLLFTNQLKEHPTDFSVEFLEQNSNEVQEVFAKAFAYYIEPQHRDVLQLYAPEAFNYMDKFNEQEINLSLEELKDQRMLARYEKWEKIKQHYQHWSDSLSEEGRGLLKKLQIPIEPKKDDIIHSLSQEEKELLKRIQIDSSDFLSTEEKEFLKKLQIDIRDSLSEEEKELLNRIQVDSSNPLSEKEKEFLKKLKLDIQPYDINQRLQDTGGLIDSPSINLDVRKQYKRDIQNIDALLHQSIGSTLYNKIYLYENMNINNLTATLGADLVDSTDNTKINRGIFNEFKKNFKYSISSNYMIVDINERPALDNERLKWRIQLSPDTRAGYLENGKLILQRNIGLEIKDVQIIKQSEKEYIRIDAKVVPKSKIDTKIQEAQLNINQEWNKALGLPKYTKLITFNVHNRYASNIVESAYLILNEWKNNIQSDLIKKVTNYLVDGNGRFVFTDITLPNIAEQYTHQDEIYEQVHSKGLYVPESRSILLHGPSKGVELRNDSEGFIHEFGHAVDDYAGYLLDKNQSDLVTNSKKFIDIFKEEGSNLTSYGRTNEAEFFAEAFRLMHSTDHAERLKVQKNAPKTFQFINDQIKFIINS
Each line names hits and unclear results; the compound was inactive in the other large screens; ! = not confirmed by another sample. Unless noted, no stated cut-off is given here; in the data, active means inhibition above about 30%; inconclusive means no clear call, values can overlap the other calls; inactive means below that.

Cc1cccc(Oc2coc3cc(OC(=O)c4cc5ccccc5oc4=O)ccc3c2=O)c1	Autofluor counter 20697, BoNT-A LC inh2 inconclusive
COc1ccc(NC(=O)Cn2nc(C)c([N+](=O)[O-])c2C)cn1	none
O=C(c1ccco1)N1CCN(c2nc(C(F)(F)F)nc3c2nnn3Cc2ccccc2)CC1	Autofluor counter 24937
CCOC(=O)N1CCN(C(=O)Nc2cccc(Cl)c2)CC1	Autofluor counter 19827
Cc1occc1C(=O)NCCCCc1ccccc1	none
COCc1cccc(-c2csc(C(O)c3ccc(OC)cc3)n2)c1 (centres undefined)	none (no result: SARS 3CLpro inh)
O=C(NCc1cccc(C(F)(F)F)c1)C1CCN(c2ncccn2)CC1	Autofluor counter 22251
CCOC(=O)c1cnc(-n2nc(C)cc2C)nc1Nc1cccc(C(=O)O)c1	Autofluor counter 21795
CC12CCC(C(=O)Nc3ccc4c(c3)OCCO4)(OC1=O)C2(C)C (centres undefined)	Autofluor counter 23818
O=C(Nc1ccc(Cl)cc1C(=O)NCC1CCCO1)c1ccc(Cl)cc1Cl (centres undefined)	none
CN(CCC#N)C(=O)COc1ccc(Br)cc1Cl	none
CCN(CC)S(=O)(=O)c1ccc(C(=O)OCCN2C(=O)c3cccc4c(N5CCOCC5)ccc(c34)C2=O)cc1	BoNT-A LC inh2 35
COc1ccccc1-c1cnc(C(O)c2ccc(C)cc2C)[nH]1 (centres undefined)	none (no result: SARS 3CLpro inh)
O=C(COc1ccccc1[N+](=O)[O-])NCC1COc2ccccc2O1 (centres undefined)	none (no result: SARS 3CLpro inh)
O=S1(=O)CC2c3ccc(F)cc3CN2CN1CCc1ccccc1 (centres undefined)	none (no result: SARS 3CLpro inh, Autofluor counter, BoNT F protease, BoNT-A LC inh2, Anthrax LF inh2)
CCCCCCCCCCOC(=O)c1csc2nnsc12	Autofluor counter 20631, BoNT-A LC inh2 inconclusive
Cc1ccc2[nH]cc(CCNC(=O)Nc3ccccc3)c2c1	Autofluor counter 21739
N#CCC[C@@H]1CC[C@]2(CCCN(C(=O)C3CCCC3)C2)O1	none (no result: SARS 3CLpro inh, Autofluor counter, BoNT F protease, BoNT-A LC inh2, Anthrax LF inh2)
Cc1cc(C)n(-c2nc3ccccc3nc2N2CCCC2)n1	Autofluor counter 19617
CCOC(=O)C1=C(C)NC(C)=C(C(=O)OCC)C1	Autofluor counter 18757!, BoNT F protease inconclusive, BoNT-A LC inh2 inconclusive
CCCN(CCC)CCNC(=O)C1c2ccccc2C(=O)N2CCc3ccccc3C12 (centres undefined)	none
Cc1nn(-c2ccccc2)c(OC(=O)c2cccs2)c1S(=O)(=O)c1ccccc1	none
O=C(NNC(=O)c1ccc(SCC2CCCO2)c([N+](=O)[O-])c1)c1ccc(Cl)c([N+](=O)[O-])c1 (centres undefined)	Autofluor counter 21281
Cc1nc2ncccn2c1-c1csc(Nc2ccccc2)n1	BoNT F protease 38
CCOC(=O)c1c(-c2cccs2)csc1NC(=O)c1ccco1	none
N#CCCN(CCC#N)C(=O)COc1ccc(Cl)cc1Cl	Autofluor counter 18547
COC(=O)[C@]1(CNC(=O)Nc2ccc(C)c(Cl)c2)CC(=O)N(C)[C@@H]1c1ccccc1	none (no result: SARS 3CLpro inh, Autofluor counter, BoNT F protease, BoNT-A LC inh2, Anthrax LF inh2)
COCC(=O)Nc1nc2n(n1)C(c1ccccc1)CC(c1ccc(OC)cc1)N2 (centres undefined)	none
Cc1cccc(-c2nc(CSCC(=O)N3CCN(c4ccccn4)CC3)c(C)o2)c1	Autofluor counter 16627
O=C1CCN(C(=O)Nc2cccc(Cl)c2)N1	Autofluor counter 22772
COc1cc(-c2cc(C(=O)Nc3ccc(C)c(S(=O)(=O)N4CCOCC4)c3)c3ccccc3n2)cc(OC)c1OC	none (no result: SARS 3CLpro inh)
O=C(NCc1ccncc1)c1ccc(Br)cc1	Autofluor counter 22240
CS(=O)(=O)Nc1ccc(N2CCCCC2)c(Cl)c1	Autofluor counter 23555
CCc1ccccc1NC(=O)Cn1nc(C(F)(F)F)cc1C1CC1	Autofluor counter 16270, BoNT-A LC inh2 inconclusive
COc1ccc(S(=O)(=O)N2CCC(c3nc4ccccc4o3)CC2)c(OC)c1	none (no result: SARS 3CLpro inh, Autofluor counter, BoNT F protease, BoNT-A LC inh2, Anthrax LF inh2)
C(=N\n1cnnc1)/c1ccc(OCc2ccccc2)cc1	none
CN[C@H]1C[C@H]2c3[nH]c4cccc(-c5cccc(F)c5)c4c3CCN2C(=O)[C@H]1[C@H](C)O	none (no result: SARS 3CLpro inh, Autofluor counter, BoNT F protease, BoNT-A LC inh2, Anthrax LF inh2)
CCOC(=O)N1CCN(c2ncnc3c2oc2nc(C(C)C)c4c(c23)CCC4)CC1	Autofluor counter 20792
O=C(Nc1cc(C(F)(F)F)ccc1N1CCOCC1)C1Cc2ccccc2CN1C(=O)c1ccco1 (centres undefined)	Autofluor counter 20221
CCOc1ccc(-c2cc(C(=O)NCc3cc(C(F)(F)F)cc(C(F)(F)F)c3)[nH]n2)c(C)c1	none (no result: SARS 3CLpro inh)
COC(=O)c1ccc(/C=C(/NC(=O)c2ccccc2)C(=O)N2CCOCC2)cc1	none
CC1=NN(c2ccc(Cl)cc2)C(=O)C1C(c1cccc(O)c1)c1c(C)[nH]n(-c2ccc(Cl)cc2)c1=O (centres undefined)	none (no result: CCHF vOTU inh)
Cc1ccc(-n2c(-c3ccc(Br)cc3)c[n+]3c2CCc2ccc4cccnc4c2-3)cc1	Autofluor counter 21635
CC(C)CC1CC(C)(c2csc(NNC(=O)c3ccccc3)n2)OC1=O (centres undefined)	none
COc1ccc2ccccc2c1C=NNC(=O)c1cc(-c2ccc(C)cc2)n[nH]1	none (no result: SARS 3CLpro inh, Autofluor counter, BoNT F protease, BoNT-A LC inh2, Anthrax LF inh2)
Cc1ccc(C(=O)n2cc(CCN3CCS(=O)(=O)CC3)c3ccccc32)cc1	Autofluor counter 16475
CN(C)/C=C/C(=O)c1cccc(Cl)c1	Autofluor counter 16675
CCOc1ccc(CCn2c(-c3ccco3)nc3ccccc3c2=O)cc1OCC	Autofluor counter 16599
Cc1ccc(S(=O)(=O)N2CCC(C(=O)N3CCC[C@H]3C(=O)NCc3ccco3)CC2)cc1	Autofluor counter 16928
Cc1snc(SCC(=O)N/N=C(\N)COc2cccc(C(F)(F)F)c2)c1C#N	Autofluor counter 20365, BoNT-A LC inh2 inconclusive
O=C1CC(c2ccccc2Cl)C2=C(COC2=O)N1 (centres undefined)	Autofluor counter 23482
CCCCC(=O)Nc1ncc(Br)s1	Autofluor counter 21554 (no result: CCHF vOTU inh)
C[C@H](NC(=O)CCn1nnc2ccccc2c1=O)C(=O)O	none (no result: Autofluor counter, BoNT F protease, BoNT-A LC inh2, Anthrax LF inh2)
O=C(NCCCN1CCOCC1)c1ccc(Cl)cc1Cl	BoNT F protease inconclusive
Nc1nsnc1C(=O)NCCO	Autofluor counter 17466
CC1CCN(C(=O)CCCOc2cc(=O)n(C)c3ccccc23)CC1	Autofluor counter 20059, BoNT-A LC inh2 inconclusive
O=C(O)c1nn(-c2ccccc2-c2n[nH]c(=O)[nH]c2=O)c(=O)[nH]c1=O	none (no result: CCHF vOTU inh, Autofluor counter, BoNT F protease, BoNT-A LC inh2, Anthrax LF inh2)
C/C(=N\Nc1ncnc2sc(C)c(C)c12)c1ccccn1	BoNT F protease 40, BoNT-A LC inh2 40
O=C(NCCCN1CCOCC1)c1ccc(CS(=O)(=O)Cc2ccc(Cl)cc2)o1	Autofluor counter 20919
O=C(NCCCc1ccccc1)OC1CCC12CCC(c1ccccc1)CC2 (centres undefined)	none (no result: SARS 3CLpro inh, Autofluor counter, BoNT F protease, BoNT-A LC inh2, Anthrax LF inh2)
CCOC(=O)N1CCC(Nc2ncnc3c2cnn3-c2ccccc2)CC1	Autofluor counter 26060, BoNT-A LC inh2 inconclusive
Cc1ccccc1CN(C)CCc1ccccn1	none
COc1ccc(OC)c(S(=O)(=O)Nc2ccc(Oc3ccccc3)cc2)c1	Autofluor counter 21725
Cc1nc(N)c(C#N)c(-c2cccnc2)c1C	none
NCCc1nnc(SCC(=O)Nc2cccc(Cl)c2)o1	none
O=C(CCc1ccc(S(=O)(=O)NCCc2ccccc2)cc1)NCc1ccc2c(c1)OCO2	Autofluor counter 24716
O=C(NCc1ccccn1)Nc1ccc2c(c1)OCO2	Autofluor counter 17706
